HSF1 inh = HSF1 inhibition; NIH3T3-HGL HSE-luciferase, MG132-induced, luminescence 8 h; hits give low values; activity change, negative = inhibition, % at 7.5 µM (by protocol); actives 0.77% (n = 300,000); AID 2098;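 active = more than half of replicate wells show activity change below -50%, luminescence cut by over half; inconclusive = some wells, but at most half, below -50%; inactive = no replicate well below -50%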;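 also: luciferase reports HSF-1 transcriptional activity via heat shock element; 0% = median of DMSO wells and -100% = zero luminescence signal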
HSF1 activator = increases HSF-1 driven luciferase reporter signal; NIH3T3-HGL HSF-1 luciferase reporter, MG132, 8 h; 100% = twice DMSO control signal; activation, % at 9 µM; actives 1.7% (n = 300,000);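 active = mean replicate activation of at least 50% with a set share of replicates each reaching 50%; inconclusive = only one of those two conditions met; inactive = mean below 50% and too few replicates reaching it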;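 also: 0% = median of the neutral control wells and 100% = twice that signal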
GAA850 FXN act = increases GAA850 frataxin promoter reporter activity; activation, % at 6 µM; actives 0.56% (n = 360,000); HEK293 lucGAA850 FXN promoter luciferase reporter, 24 h; percent of 10 µM SAHA response;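 active = activation above the average of all compounds screened plus 3 SD, cutoff fixed separately per campaign, cut at about 7.5% in these data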;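 also: 0% = DMSO wells and 100% = 10 µM SAHA wells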
AHR activator = activates the human aryl hydrocarbon receptor; P35869; actives 2.5% (n = 320,000); AHR-responsive luciferase reporter cells, luminescence; activation, % at 5 µM; AID 2796; in the data active = activation above about 47%;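 also: 0% = vehicle wells and 100% = reference agonist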
GAA30 counter = GAA30 FXN promoter activation counter-screen; actives 66% (n = 1,900); activation, % at 6 µM; AID 588350; shares compounds with GAA850 FXN act; HEK293 lucGAA30 FXN promoter luciferase, 24 h; DMSO = 0%, 5 µM ipriflavone = 100%;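 active = mean activation above the mean of solvent-only control wells plus 3 SD, cut at about 22% in these data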;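 also: counterscreen of GAA850 promoter hits where activity marks nonselective or luminescence artifacts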
GAA850 confirm = GAA850 FXN promoter activation confirmation | shares compounds with GAA850 FXN act | HEK293 lucGAA850 FXN promoter luciferase reporter, 24 h; 100% = activation by SAHA | activation, % at 6 µM | actives 86% (n = 1,900) | AID 588351;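 active = mean activation above a set limit taken from the primary screen, cut at about 8% in these data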;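 also: 0% = DMSO wells and 100% = 10 µM SAHA wells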
Starred values were filed as active, the others as inactive; ? = inconclusive; . = no result shown. A selection: hits, their analogues and other compounds. The true share with any hit is near 4.6%.

SMILES	HSF1 inh	HSF1 activator	GAA850 FXN act	AHR activator	GAA30 counter	GAA850 confirm
CCOC(=O)c1[nH]n(-c2ccc(Cl)cc2)c(=O)c1C	2	-1	2	0	.	.
C=CCNc1nc(Nc2ccccc2F)nc(OCC)n1	23	42	9.4*	38	80*	36*
Cc1ccc2sc(N3CCN(C(=O)C4=COCCO4)CC3)nc2c1C	5	17	3	1	.	.
CC(=NNC(=S)Nc1ccccc1Cl)c1ccccn1	.	.	14*	.	-39	25*
Cc1cc(C)c(NC(=O)Cn2c([N+](=O)[O-])cnc2C)c(C)c1	1	-10	-3	0	.	.
Cc1ccc(OCCSc2nc(N)cc(N)n2)cc1	12	34	9.1*	0	110*	37*
CCOC(=O)c1c(C)c(C(=O)Nc2ccc3c(c2)OCCO3)c(C)n1CC	-7	5	-5	5	.	.
CN(C)c1nc(C=C(C#N)C#N)c(Cl)n1-c1ccc(F)cc1	76	95*	11*	.	-57	33*
Cc1snc(SCC(=O)c2ccc(F)cc2)c1C#N	7	13	8.2*	0	79*	28*
COc1ccc(N(Cc2cc3cc(OC)ccc3[nH]c2=O)S(=O)(=O)c2ccc(NC(C)=O)cc2)cc1	?	-59	-11	10	.	.
CC1(C)CC(=O)C(C2=NC3(CCCCCC3)Cc3ccccc32)=C(O)C1	-3	-3	1	3	.	.
O=C(CSc1ccc2ccccc2n1)N/N=C/c1ccccc1O	2	-6	3	.	.	.
Cc1ccc(S(=O)(=O)Nc2ccccc2-c2ccccc2NS(=O)(=O)c2ccc(C)cc2)cc1	3	8	0	-2	.	.
COc1ccc(CN(C)C(=O)C2CC(=O)N(c3ccc4c(c3)OCCO4)C2)c(OC)c1 (stereo unspecified)	.	.	2	1	.	.
Cc1ccc(C)c(NC(=O)Cc2ccc(S(=O)(=O)N3CCCCC3)s2)c1	-8	-4	1	5	.	.
CC(=O)Nc1ccc(NC(=S)NC(=O)c2oc3ccccc3c2C)cc1	0	12	-1	18	.	.
O=C(Nc1cccs1)N1CCN(c2ncccn2)CC1	-1	6	1	1	.	.
CCOC(=O)C1(CCOc2ccccc2)CCN(Cc2ccc(NC(C)=O)cc2)CC1	-18	-30	-2	3	.	.
N/C(=N/OC(=O)c1ccccc1Cl)c1ncc([N+](=O)[O-])s1	133	179*	15*	54*	103*	51*
NNc1ccc(Cl)c(C(=O)O)c1	-1	18	8.7*	3	81*	23*
Cc1ccc(/C=N/NC(=O)c2nnn(-c3nonc3N)c2CSc2ccccc2)s1	-8	-13	3	0	.	.
Cc1ccc(CCN2C(=O)CCC2(C)C(=O)NC2CCCC2)cc1 (stereo unspecified)	.	.	15*	0	19	5
Cc1cccc(Nc2nc(C)cc(C)c2C#N)c1	0	-4	1	32	.	.
COc1ccccc1-c1ccc2c(c1)C(C)(Cc1ccc(Cl)c(Cl)c1)C(=O)N2 (stereo unspecified)	.	.	17*	.	29*	11*
Cc1ccc(-c2nnc3c4ccccc4c(C)nn23)cc1S(=O)(=O)N1CCN(CCO)CC1	3	-2	7.6*	19	32*	17*
CCc1cc2c(cc(C(=O)O)n2C)s1	4	8	-2	7	.	.
Cc1cccc(C(=O)NC2CCN(C(=O)Nc3ccccc3C)CC2)c1	0	-4	0	7	.	.
Cc1cccc(N=Nc2ccc(O)c3ncccc23)c1	230	241*	12*	70*	-102	-32
CC[C@@]12C(=O)N(c3ccc(OC)cc3)C(=O)N1[C@H](c1ccc(Cl)cc1)[C@@H]1C(=O)N(C3CCCCC3)C(=O)[C@@H]12	6	-1	10*	1	30*	7
